Assay results reported in PubChem BioAssay (NCI).
About 83,000 compounds went through this panel and 20% of them were active in at least one assay; those are over-represented in the sample as a whole.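 48-hour exposure, single concentration, 96-well plates; percent growth endpoint where 0 means no net growth. Active: below 10.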 Calls of active or inactive are those of the source.

Assays:
Test in all cases: NCI-60 one-dose screen, 48 h (100 = growth as untreated, 0 = no growth, -100 = all killed)
Conditions in all cases: 10 µM unless noted
T-47D breast = tested on: T-47D breast
BT-549 breast = tested on: BT-549 breast
MDA-MB-435 melanoma = tested on: MDA-MB-435 melanoma
SW-620 colon = tested on: SW-620 colon
MCF7 breast = tested on: MCF7 breast
HCT-116 colon = tested on: HCT-116 colon
HCC-2998 colon = tested on: HCC-2998 colon
KM12 colon = tested on: KM12 colon

Measured: growth

CN1CCN(Cc2ccc(NC(=O)c3cncc(C#Cc4cnc(N)c5cnccc45)c3)cc2C(F)(F)F)CC1
active: MDA-MB-435 melanoma -9.64% | SW-620 colon -10.9% | HCT-116 colon 0.743% | KM12 colon 3.81%
inactive: T-47D breast 22.8% | BT-549 breast 27.4% | MCF7 breast 25.3% | HCC-2998 colon 19.9%

O=C1C(Cl)=C(Nc2ccccn2)C(=O)c2ccccc21
inactive: T-47D breast 33.6% | BT-549 breast 100% | SW-620 colon 30.5% | MCF7 breast 29.6% | HCT-116 colon 19.9% | HCC-2998 colon 110% | KM12 colon 86%
active: MDA-MB-435 melanoma -81.4%

CC(=O)Nc1scc[n+]1Cc1ccccc1
inactive: T-47D breast 102% | BT-549 breast 103% | MDA-MB-435 melanoma 110% | SW-620 colon 105% | MCF7 breast 98.4% | HCT-116 colon 102% | HCC-2998 colon 103% | KM12 colon 105%

C=C[C@@H]1C[C@@H]2Cc3c(C)cc(C)cc3N1O2
inactive: T-47D breast 115% | BT-549 breast 112% | MDA-MB-435 melanoma 101% | SW-620 colon 102% | MCF7 breast 97.6% | HCT-116 colon 104% | HCC-2998 colon 103% | KM12 colon 104%

O=c1[nH]c2ccc(Br)cc2c2c1C(c1ccc(Cl)cc1)c1c(ncn3nc(-c4ccco4)nc13)O2 (centres undefined)
inactive: T-47D breast 60.9% | BT-549 breast 76.9% | MDA-MB-435 melanoma 85.2% | SW-620 colon 73.6% | MCF7 breast 68.7% | HCT-116 colon 67.5% | HCC-2998 colon 86.6% | KM12 colon 94.5%

Clc1cc(Cl)cc(-c2ccc(-c3ccc(/C=N/NC4=NCCN4)cc3)s2)c1
active: SW-620 colon -59.7% | HCT-116 colon -10.4% | KM12 colon -2.85%
inactive: T-47D breast 56.4% | BT-549 breast 94.3% | MDA-MB-435 melanoma 25.8% | MCF7 breast 16% | HCC-2998 colon 19.3%

COc1ccc(Nc2nc(N)nc3c2CCN(Cc2ccc(OC)cc2OC)C3=O)cc1
inactive: T-47D breast 75.9% | BT-549 breast 74.9% | MDA-MB-435 melanoma 79.2% | SW-620 colon 80% | MCF7 breast 87.7% | HCT-116 colon 49.9% | HCC-2998 colon 94.2% | KM12 colon 85.1%

CNc1ccc(Br)c2c1C(=O)c1ccccc1C2=O
inactive: T-47D breast 97.1% | BT-549 breast 104% | MDA-MB-435 melanoma 108% | SW-620 colon 107% | MCF7 breast 72.4% | HCT-116 colon 96.6% | HCC-2998 colon 109% | KM12 colon 107%

COc1cc(C2C3=C(COC3=O)Nc3cc4c(cc32)OCO4)cc2c1OCO2 (centres undefined)
inactive: T-47D breast 51.9% | BT-549 breast 25.4% | SW-620 colon 17.1% | MCF7 breast 13.9%
active: MDA-MB-435 melanoma -20.4% | HCT-116 colon 6.83% | HCC-2998 colon 8.39% | KM12 colon 1.28%

NC(=O)CCCN1C/C(=C\c2ccccc2)C(=O)c2ccccc21
inactive: T-47D breast 83.2% | BT-549 breast 93.7% | MDA-MB-435 melanoma 101% | SW-620 colon 97.6% | MCF7 breast 96.7% | HCT-116 colon 101% | HCC-2998 colon 93.8% | KM12 colon 101%

NC(N)=Nc1nc2ccccc2o1
inactive: T-47D breast 98.3% | BT-549 breast 89.9% | MDA-MB-435 melanoma 122% | SW-620 colon 95.7% | MCF7 breast 96.8% | HCT-116 colon 95.5% | HCC-2998 colon 82.5% | KM12 colon 95.9%

COc1cc(C2C3=C(COC3=O)Nc3cc4c(cc32)CCC4)cc2c1OCO2 (centres undefined)
inactive: T-47D breast 64% | BT-549 breast 23.8% | SW-620 colon 25.4% | MCF7 breast 19.1%
active: MDA-MB-435 melanoma -12.3% | HCT-116 colon 5.73% | HCC-2998 colon 8.29% | KM12 colon 3%

COc1cc(/C(C#N)=C/c2ccc3c(c2OC)OCO3)cc2c1OCO2
inactive: T-47D breast 52.7% | BT-549 breast 71.7% | SW-620 colon 19.8% | MCF7 breast 21.4% | HCT-116 colon 16.7% | HCC-2998 colon 12.8% | KM12 colon 17.4%
active: MDA-MB-435 melanoma -39.4%

Cc1ccc(-c2nc(C(Cl)Cl)n3nc(-c4ccccc4)cc3n2)cc1
inactive: BT-549 breast 70.8% | MDA-MB-435 melanoma 15.4% | MCF7 breast 18.9% | HCC-2998 colon 23.3%
active: T-47D breast -6.55% | SW-620 colon -22.4% | HCT-116 colon 9.65% | KM12 colon 0.685%

CCOC(=O)c1c(/N=C2\SC(=O)/C(=C\C(=O)OC)N2NC)sc2c1CCN(C(=O)OCC)C2
inactive: T-47D breast 93.4% | BT-549 breast 91.7% | MDA-MB-435 melanoma 101% | SW-620 colon 105% | MCF7 breast 98.7% | HCT-116 colon 95% | HCC-2998 colon 92.5% | KM12 colon 99.1%

CCN1CCN(CC(=O)N2c3cccc4cccc(c34)N(C(=O)CN3CCN(CC)CC3)C2c2cn(-c3ccccc3)nc2-c2cccc([N+](=O)[O-])c2)CC1
active: T-47D breast -70.7% | MDA-MB-435 melanoma -75.7% | SW-620 colon -43.6% | MCF7 breast -29% | HCT-116 colon -54.9% | HCC-2998 colon -49.1%
inactive: BT-549 breast 80.7% | KM12 colon 23.4%

COc1cc(NCCCCCN)c2ncccc2c1
inactive: T-47D breast 96.2% | BT-549 breast 113% | MDA-MB-435 melanoma 114% | SW-620 colon 99.4% | MCF7 breast 83.2% | HCT-116 colon 89.1% | HCC-2998 colon 125% | KM12 colon 109%

COc1cc(/C=N\NC(=O)CN2CCN(c3cc4c(cc3F)c(=O)c(C(=O)N/N=C/c3cc(OC)c(OC)c(OC)c3)cn4C3CC3)CC2)cc(OC)c1OC
active: T-47D breast -12.3% | BT-549 breast -17.7% | MDA-MB-435 melanoma -45.1% | SW-620 colon 6.11% | MCF7 breast 7.55% | HCT-116 colon -32.5% | HCC-2998 colon -95.2% | KM12 colon -61.7%

Cc1nc2cncc(C#Cc3cncc(C(=O)Nc4ccc(CN5CCN(C)CC5)c(C(F)(F)F)c4)c3)c2nc1C
active: MDA-MB-435 melanoma -1.99% | SW-620 colon 1.45% | HCT-116 colon 5.45% | KM12 colon 3.08%
inactive: T-47D breast 26.6% | BT-549 breast 37.6% | MCF7 breast 19% | HCC-2998 colon 30.7%

COc1ccc(-c2cnoc2-c2ccc(OC)cc2O)cc1
inactive: T-47D breast 40.3% | BT-549 breast 56.5% | SW-620 colon 11% | MCF7 breast 19.6% | HCT-116 colon 16.5% | HCC-2998 colon 32% | KM12 colon 19.2%
active: MDA-MB-435 melanoma -29.4%

CCOC(=O)CN1/C(=N/c2sc3c(c2C(=O)OCC)CCN(C(=O)OCC)C3)SC(=O)/C1=C\C(=O)OC
inactive: T-47D breast 30.8% | BT-549 breast 89.4% | MDA-MB-435 melanoma 99.7% | SW-620 colon 71.6% | MCF7 breast 49.3% | HCT-116 colon 71.6% | HCC-2998 colon 94.4% | KM12 colon 97.4%

Cc1ccc(NS(=O)(=O)c2cc(C)ccc2C)cc1
active: MDA-MB-435 melanoma -24%
inactive: T-47D breast 47.9% | BT-549 breast 39.1% | SW-620 colon 19.9% | MCF7 breast 24.3% | HCT-116 colon 17.6% | HCC-2998 colon 50.9% | KM12 colon 16.2%

O=C1CCCCC1(c1ccccc1)c1ccccc1
inactive: T-47D breast 95% | BT-549 breast 114% | MDA-MB-435 melanoma 101% | SW-620 colon 101% | MCF7 breast 105% | HCT-116 colon 98.4% | HCC-2998 colon 92.2% | KM12 colon 100%

O=C(NCc1cn(Cc2cccc(Oc3ccccc3)c2)nn1)c1cccnc1Nc1ccc(F)cc1
inactive: T-47D breast 83.1% | BT-549 breast 86.6% | SW-620 colon 44.7% | MCF7 breast 24% | HCT-116 colon 32.8% | HCC-2998 colon 62.7% | KM12 colon 34.4%
active: MDA-MB-435 melanoma -11.7%

C=C1CCC2C3(C)COC(c4ccccc4)OC3CCC2(C)C1/C=C/C1=CCOC1=O (centres undefined)
active: BT-549 breast -18.3% | HCT-116 colon 8%
inactive: T-47D breast 72.2% | MDA-MB-435 melanoma 31.4% | SW-620 colon 25.6% | MCF7 breast 31.8% | HCC-2998 colon 111% | KM12 colon 28.7%

COc1cc2c(cc1OCCCCCn1c3ccccc3c3ccccc31)N=C[C@@H]1CCCN1C2=O
active: T-47D breast -34.1% | BT-549 breast -61.6% | MDA-MB-435 melanoma -99.2% | SW-620 colon -79.1% | MCF7 breast -30.9% | HCT-116 colon -75.8% | HCC-2998 colon -94.8% | KM12 colon -11.4%

Oc1ccc(Cl)cc1-c1cc(-c2ccc(F)cc2)n[nH]1
inactive: T-47D breast 24.3% | BT-549 breast 84.7% | MDA-MB-435 melanoma 83% | SW-620 colon 75.5% | MCF7 breast 15.8% | HCT-116 colon 51.5% | HCC-2998 colon 37.8% | KM12 colon 37%

COc1ccc(C(=O)c2cc(OC)c(OC)c(OC)c2OC)cc1O
active: MDA-MB-435 melanoma -24%
inactive: T-47D breast 44.8% | BT-549 breast 39.8% | SW-620 colon 20.5% | MCF7 breast 17.5% | HCT-116 colon 17.9% | HCC-2998 colon 58.6% | KM12 colon 20.8%
